Data from PubChem BioAssay.

target: Tumor necrosis factor receptor superfamily member 10B (Homo sapiens) (UniProt O14763); assay: viability loss of caspase-8 NB7 cells with TRAIL – with/without TRAIL, luminescence panel, confirmation (AID 651596); conditions: NB7 neuroblastoma + caspase-8, TRAIL sensitization, NB7 Caspase-8, with TRAIL, mean of runs, at 10 µM, stronger effect = higher value
Sequence (O14763 whole entry, looked up): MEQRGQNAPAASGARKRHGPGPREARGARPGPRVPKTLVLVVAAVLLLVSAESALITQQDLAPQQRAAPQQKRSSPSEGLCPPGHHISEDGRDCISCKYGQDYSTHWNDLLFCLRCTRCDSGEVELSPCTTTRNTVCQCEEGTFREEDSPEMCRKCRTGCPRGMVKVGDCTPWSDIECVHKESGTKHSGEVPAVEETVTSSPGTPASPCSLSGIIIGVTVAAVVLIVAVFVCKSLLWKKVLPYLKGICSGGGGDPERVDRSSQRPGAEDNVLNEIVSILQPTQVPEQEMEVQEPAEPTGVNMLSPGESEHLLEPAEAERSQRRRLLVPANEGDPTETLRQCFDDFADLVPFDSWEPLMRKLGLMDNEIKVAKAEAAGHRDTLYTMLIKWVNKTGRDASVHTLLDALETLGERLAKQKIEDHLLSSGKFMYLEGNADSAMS

First: COC(=O)CSc1nc2cc(OC)ccc2cc1C#N
Second: CCOC(=O)c1c(C)nc2c3ccccc3ccn12
The activity of the first is higher: 75.6% for the first, 51.9% for the second.

Going from COc1ccc(-n2cc(C(=O)c3ccccc3O)cn2)cc1 to COc1ccc(C(=O)Nc2cccc(/C=C/c3nc4ccccc4c(=O)[nH]3)c2)cc1, the activity rises from 39.1% to 73.5%.

First: N#C/C(=C(/O)c1ccc([N+](=O)[O-])s1)c1nc2ccccc2[nH]1
Second: Cc1nnc(NC(=O)c2nc(S(=O)(=O)Cc3ccccc3)ncc2Cl)s1
The activity of the first is lower: 36.3% for the first, 94.5% for the second.

Compared with CCCc1cc2c(=O)c(-c3ccc4c(c3)OCCO4)coc2cc1OC(=O)c1ccco1, O=C(CSc1nnc(NC(=O)c2ccc3c(c2)OCO3)s1)NCc1ccco1 is higher in activity: 65.5% for the first, 85.4% for the second.

Compared with Cc1ccc(C(=O)Nc2ccc3nccnc3c2)cc1, Cc1cccc(NC(=S)NC(=O)c2ccc(-c3ccccc3)cc2)n1 is lower in activity: 77.5% for the first, 55.5% for the second.

Going from CCOC(=O)c1cccc(N2C(N)=NC(N)=NC2(C)C)c1 to CCOC(=O)C1=CCN(S(=O)(=O)c2ccccc2Cl)C1c1cccc(F)c1 (centres undefined), the activity falls from 52.6% to -2.9%.

Going from CC/C(=N\NC(=O)c1csc(C)c1C)c1cccs1 to CN(C)c1ccc(C=Nc2ccccc2C(N)=O)cc1, the activity rises from 57.8% to 85.3%.

First: CN1C(=O)c2ccccc2C(C(=O)NCCCN2CCCC2)C1c1c[nH]c2ccccc12 (centres undefined)
Second: O=Nc1c2cc(-c3ccccc3)[nH]nc-2c2ccccc12
The activity of the first is lower: 45.5% for the first, 78.8% for the second.

Going from COc1cc(NC(=O)Nc2nc(C(N)Cc3ccc(C(F)(F)F)cc3)cs2)cc(OC)c1OC (centres undefined) to O=C(c1ccccc1)n1c(=S)nc2ccccn21, the activity rises from 29.9% to 86.2%.

c1ccc2nc(-c3ccc(N4CCOCC4)cc3)ccc2c1 showed an activity of 72.2%.
